“And” between values parts separate entries of the source, which are not always exact repeats. Equal values may be shown once. Where a name gives a salt, the structure may show the parent alone. ± gives the standard deviation of the averaged measurements.
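Also: TDF denotes transformed human dermal fibroblasts of mesenchymal origin.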

In the assay the test system is TDF. The experiment in a line: cell number relative to DMSO (% of DMSO); higher = more cells (less growth inhibition / toxicity). As to conditions: concentration: 10 µM; 24 h. The essentials: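 Six fields per well were imaged at ×10 after the cells were fixed in 3.7% formaldehyde and stained with a rabbit anti-H1.0 antibody, an AlexaFluor 647 secondary and DAPI. The HCC1569 and TDF cells had been plated at 800 per well in 384-well plates (RPMI, 10% FBS) and treated in triplicate with compounds at 10 µM for 24 h at 37 °C. The values are the median of replicates of H1.0 nuclear intensity or cell number, as percent of the plate control. Smoothing for positional effects was applied to HCC1569 data.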
In the case of `NCC1OC(OC2C(CO)OC(OC3C(O)C(N)CC(N)C3OC3OC(CO)C(O)C(O)C3N)C2O)C(N)C(O)C1O.O=S(=O)(O)O` (stereo unspecified) [Paromomycin sulfate], the cell number is 106. For `C=CC(=O)c1ccc2ccccc2c1`, the cell number came out at 92. In the case of `CC1OC(OC2C(Oc3cc(O)c4c(c3)OC(c3ccc(O)cc3)CC4=O)OC(CO)C(O)C2O)C(O)C(O)C1O` (stereo unspecified) [Naringin], the cell number stood at 99. As for `O.Oc1cc(O)c2c(c1)OC(c1ccc(O)c(O)c1)C(O)C2` (single isomer, unassigned; (+)) [(+)-Catechin Hydrate], the cell number stood at 110.

Turning to `CCCCCCCCCC(=O)NC(CN1CCOCC1)C(O)c1ccccc1.Cl` (racemic), the cell number came to 91.9. Under `O=c1[nH][nH]c2nnc(-c3c(-c4ccccc4)nn4ccccc34)cc12` [ERK Inhibitor II,                   Negative control] stands 98.8; under `O=C1NC(C(=O)O)CS1` (stereo unspecified) [Procysteine], 110. Under `Cc1ccc2c(c1)C(N1CCN(C)CC1)=Nc1cccnc1N2` stands 102; under `COC(=O)C1=C(C)NC(C)=C(C(=O)OCCN2CCN(C(c3ccccc3)c3ccccc3)CC2)C1c1cccc([N+](=O)[O-])c1` (stereo unspecified) [Manidipine], 109; under `COc1c2occc2cc2ccc(=O)oc12` [Xanthotoxin], 104. Consider `Cc1cc(Cc2cc(C)cc(C(C)(C)C)c2O)c(O)c(C(C)(C)C)c1`, for which the cell number is 90.7 and 98.5. The compound `CCC12CCCN3CCc4c(n(c5ccccc45)C(O)(C(=O)OC)C1)C32` (stereo unspecified) [Vincamine] yielded a cell number of 95.8. Under `CCCCCN(C)CCC(O)(P(=O)(O)O)P(=O)(O)O` [Ibandronate] stands 100; under `NC(=O)N1c2ccccc2C=Cc2ccccc21` [Carbamazepine], 111 ± 1.5; under `CCOC(=O)c1ncn2c1CN(C)C(=O)c1cc(F)ccc1-2` [Flumazenil], 97.3 ± 3.1.

Take `CCCCCCCCCCCC=CCCCCCC(=O)O` [7(Z)-Nonadecenoic acid]: the cell number stood at 104. The compound `CC(=O)CCCCn1c(=O)c2c(ncn2C)n(C)c1=O` [Pentoxifylline] gave a cell number of 106 ± 5.2.

With `CCCCCCCCC=CCCCCCCCCOCC(COP(=O)([O-])OCC[N+](C)(C)C)OC(C)=O` (stereo unspecified), the cell number amounted to 114. `CC(C)c1cc(C(C)C)c(-c2csc(N(CCN(C)C)Cc3cccnc3)n2)c(C(C)C)c1`: the cell number came to 55.2. Under `COc1cc(Cc2cnc(N)nc2N)cc(OC)c1OC` [Trimethoprim] stands 95.9 ± 2.8; under `CC(=O)OC1(C(C)=O)CCC2C3C=C(C)C4=CC(=O)CCC4(C)C3CCC21C` (stereo unspecified) [Megestrol Acetate], 96.9; under `NC1CCN(c2nc3c(cc2F)c(=O)c(C(=O)O)cn3-c2ccc(F)cc2F)C1` (stereo unspecified) [Tosufloxacin], 102. Under `CN1CCN(C2Cc3ccccc3Sc3ccc(Cl)cc32)CC1.O=C(O)C=CC(=O)O` (stereo unspecified) stands 104. Under `O=C(NCCO[N+](=O)[O-])c1cccnc1` [Nicorandil] stands 96.3; under `CCCCCCCCCCCCCCCC(=O)NC(CN1CCOCC1)C(O)c1ccccc1` (racemic), 94.8. In turn, `O=C(O)/C=C/c1ccc(O)c(O)c1` [Caffeic acid] showed a cell number of 99.8 ± 4.1. For the compound `CC(C)(C)NCC(O)COc1nsnc1N1CCOCC1` (stereo not drawn) [S(-)-Timolol maleate], the cell number worked out at 104. Under `Cc1ccc(C(=O)c2ccc(CC(=O)O)n2C)cc1` [Tolmetin] stands 99; under `CC1C(=O)OC2C(O)C34C5CC(C(C)(C)C)C36C(OC(=O)C6O)OC4(C(=O)O5)C12O` (stereo unspecified) [Ginkgolide B], 104; under `Nc1ccc2ncnc(NCCc3ccc(Oc4ccccc4)cc3)c2c1` [NF-kB Activation Inhibitor], 70.7. Under `Nc1c2c(nc3ccccc13)CCCC2O.O=C(O)C=CC(=O)O` (stereo unspecified) [Hydroxytacrine maleate] stands 103; under `CC1=CC(=O)C(C(C)C)=CC1=O` [Thymoquinone], 102 ± 3.6.

The compound `CCCCCC=CC=CC(O)CCCCCCCC(=O)O` (racemic) returned a cell number of 96.8. `COc1cc(C(=O)c2ccc3ncccc3c2)cc(OC)c1OC` [quinolin-6-yl(3,4,5-trimethoxyphenyl)methanone] had a cell number of 8.78. `CC(=O)O.NC(=NCCCC(N)C(=O)O)NO` [NG-Hydroxy-L-arginine acetate]: the cell number was 107.

The compound `O=C(O)c1ccc(SC2=NS(=O)(=O)c3ccccc32)cc1` [4-((1,1-dioxidobenzo[d]isothiazol-3-yl)thio)benzoic acid] showed a cell number of 107.
